Bioassay records: PubChem, National Center for Advancing Translational Sciences (NCATS)
RORgamma inh = inhibitors of mouse ROR gamma transcriptional activity; actives 5.4% (n = 310,000); Drosophila S2 Gal4-RORgamma UAS-luciferase reporter, 20 h; Potency, µM (highest dose often 53.6 µM), without a hit: at the highest dose activity change, negative = inhibition, most hits filed as inhibitors; AID 2551; further: nearly all actives have a fitted effect of over 60% in size
Target sequence (P51450 whole entry, looked up, the tested form may be a part): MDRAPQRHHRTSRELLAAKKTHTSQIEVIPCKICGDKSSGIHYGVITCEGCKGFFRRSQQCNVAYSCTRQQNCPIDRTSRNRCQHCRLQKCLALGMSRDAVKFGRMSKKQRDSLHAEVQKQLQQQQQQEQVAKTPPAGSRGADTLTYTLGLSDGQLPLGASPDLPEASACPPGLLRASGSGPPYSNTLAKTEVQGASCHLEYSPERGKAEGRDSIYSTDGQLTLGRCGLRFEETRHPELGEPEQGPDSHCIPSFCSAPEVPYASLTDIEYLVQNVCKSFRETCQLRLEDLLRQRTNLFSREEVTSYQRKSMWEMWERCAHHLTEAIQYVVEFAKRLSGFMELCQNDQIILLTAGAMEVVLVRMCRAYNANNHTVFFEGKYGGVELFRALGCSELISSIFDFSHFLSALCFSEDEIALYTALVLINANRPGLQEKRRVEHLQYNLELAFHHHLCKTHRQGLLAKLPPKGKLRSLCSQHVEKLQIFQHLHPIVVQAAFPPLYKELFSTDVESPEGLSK
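Drosophila S2 cells stably expressing Gal4-DBD/mouse RORγ fusion under metallothionein promoter plus UAS-luciferase; compound 1 h, then 700 uM CuSO4 induction for 20 h at ambient temperature; inhibition read as reduced luminescence.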
TDP1 block = blocks human tyrosyl-DNA phosphodiesterase 1; actives 0.28% (n = 350,000); AID 485290; Potency, µM (highest dose often 130 µM), for inactives: top-dose activity change, negative = inhibition, actives largely listed as inhibitors; recombinant TDP1, AlphaScreen DNA substrate cleavage; Q9NUW8; further: nearly all actives have a fitted effect of over 40% in size
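Recombinant E. coli-expressed Tdp1 (1 nM) preincubated with compound 15 min at RT, then 5'-biotin/3'-phosphotyrosine-FITC DNA substrate (15 nM) added for 5 min. AlphaScreen beads (10 ug/ml) added, 10 min RT; tyrosine-FITC cleavage read as signal loss.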
DT40 TDP1 CPT = DT40-hTDP1 cell growth loss with CPT; actives 12% (n = 420,000); Potency, µM (doses to about 46.2 µM), for inactives: at the highest dose activity change, negative = growth inhibition, most hits filed as inhibitors; chicken DT40 Tdp1-/-;hTDP1 cells + 20 nM CPT, ATP luminescence, 48 h; further: nearly all actives have a fitted effect of over 55% in size
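Chicken DT40 Tdp1-/- cells complemented with human TDP1, 400 cells/well, exposed to compounds plus 20 nM camptothecin for at least 48 h at 37 C; viability read as ATP content by CellTiter-Glo luminescence.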
Gal4-VP16 FLuc = inhibits Gal4-VP16 luciferase reporter, ROR gamma counter-screen; Drosophila S2 Gal4-VP16 UAS-luciferase, luminescence, 20 h; Potency, µM (series often up to 53.6 µM), inactives show at the top dose activity, negative = inhibition, hits mostly inhibitors; actives 3.5% (n = 310,000);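 further: Gal4-VP16 expression switched on by copper sulfate through the metallothionein promoter; nearly all actives have a fitted effect of over 50% in size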
DT40 TDP1 no CPT = qHTS for Inhibitors of human tyrosyl-DNA phosphodiesterase 1 (TDP1): qHTS in cells in absence of CPT; DT40 Tdp1-/- hTDP1 cells, no CPT, ATP luminescence, 48 h; Potency, µM (series often up to 46.2 µM), inactives show at the highest dose activity change, negative = growth inhibition, hits mostly inhibitors; actives 15% (n = 420,000); further: nearly all actives have a fitted effect of over 55% in size
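Compound effects on proliferation are scored in DT40 Tdp1-/-;hTDP1 cells in the absence of CPT. ATP levels (CellTiter-Glo luminescence) are recorded after a ≥48 hr, 37 °C incubation.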
The depositor's hits bear a star; ? = inconclusive; . = no result shown; [ ] = remark or other dose. Rows were chosen to be rich in hits. Some 19% of all compounds tested hit in one or more screens of this group. The call rests on the fitted dose curve; in most records, active means well fitted curve in the direction sought with a large enough effect; inconclusive means small, poorly fitted or top-dose-only effect, or another doubt; inactive means no such curve, though single readings can be large; an effect the other way counts as inactive or inconclusive. On the % scale 0 is the no-effect control and ±100 the full control effect; potency means the concentration at half of the fitted maximal effect.

SMILES | RORgamma inh | TDP1 block | DT40 TDP1 CPT | Gal4-VP16 FLuc | DT40 TDP1 no CPT
CC1CCCC(=NNc2ccc3ccccc3n2)C1 (stereo not drawn) | . | . | -5% | . | ?
Cn1c(OCc2ccco2)nc2c1c(=O)n(Cc1ccc(Cl)c(Cl)c1)c(=O)n2C | 15% | 6% | ? | 6% | ?
COc1ccc(OCCNC(=O)C2(C)CCN2Cc2ccc(SC)cc2)cc1 (stereo not drawn) | . | . | ? | . | 16µM*
Cc1nc2sc(C(N)=O)c(N)c2c2c1CCCC2 | 5.6µM* | -1% | ? | 5% | ?
O=C(NCc1n[nH]c(=S)n1Cc1ccccc1)c1ccc(Cl)cc1Cl | ? | 4% | -24% | -1% | ?
Cc1ccccc1N/N=C/c1c(C)nc2ccccn12 | 10µM* | . | ? | -6% | ?
CC(=O)Nc1nonc1NC(=O)CSc1nc2ccccc2o1 | 0.79µM* | 4% | ? | 4µM* | ?
COc1ccc(NC(=O)c2ccc(NC3=NC4CS(=O)(=O)CC4S3)cc2)cc1 (stereo not drawn) | -1% | . | -1% | 2% | -15%
Cc1cc(NC(=O)c2ccc(Cn3nc(C)c(Br)c3C)o2)no1 | 0% | 7% | ? | 2% | ?
O=C(O)c1ccc2c(c1)OCCO2 | 0% | -1% | 7% | 6% | -9%
COc1ccc(CN2C(=O)CCC(C(=O)O)C2c2ccccc2)cc1 (stereo not drawn) | -5% | 6% | 5% | 7% | -11%
CCc1nc2c(OCc3cc(Cl)cc(Cl)c3)cccn2c1N(C)C(=O)c1ccc(C)cc1 | . | . | 16µM* | . | ?
Cn1nc(C(=O)NNC(=O)C2CSC3(C)CCC(=O)N23)c2ccccc2c1=O (stereo not drawn) | . | 1% | 12% | . | -9%
COc1cc(N(C)C)c(OC)cc1/C=C1\Cc2ccccc2C1=O | . | . | ? | . | 11µM*
COc1cccc(-n2c(SCC(=O)N3CCCc4ccccc43)nc3c([nH]c4ccccc43)c2=O)c1 | . | 7% | ? | . | ?
Cc1ccc(-c2noc(CCC(=O)NC3CCCc4ccccc43)n2)cc1 (stereo not drawn) | -25% | 9% | 9.2µM* | 1% | 2.3µM*
COC(=O)c1ccc2c(=O)n(CCCCCC(=O)N3CCN(c4ccc(Cl)cc4)CC3)c(=O)[nH]c2c1 | . | 3% | ? | . | ?
CCCCCN1CC(O)=C(c2nc3ccccc3[nH]2)C1=N | ? | -5% | -17% | 25% | -29%
CNc1ccc(Br)cc(C(=O)/C=C/c2cc(OC)ccc2OC)c1=O | 3% | -10% | 21µM* | -19% | 10µM*
Cc1ccc(-c2cc(-c3ccc(Cl)cc3)c(C#N)c(N)n2)o1 | -40% | 1% | 6.5µM* | ? | 9.2µM*
CC[C@H](C)[C@H]1CNC(=S)N1CC1CCN(CC2CCC(C)CC2)CC1 (stereo partly drawn) | . | . | -29% | . | -17%
Cc1cc(OC(C)C(=O)N2CCC(c3nc4ccccc4o3)CC2)ccc1Cl (stereo not drawn) | . | -2% | 23µM* | . | 15µM*
O=C(CN1C(=O)/C(=C/c2ccccc2Cl)SC1=S)NC1CCS(=O)(=O)C1 (stereo not drawn) | -29% | 4% | -20% | 9% | -6%
COc1cc([N+](=O)[O-])cc(/C=N/NC(=O)C(C)Nc2cccc3ccccc23)c1O (stereo not drawn) | 0.4µM* | 9% | 16µM* | 0.5µM* | ?
O=C1CCCCCN1Sc1ccccc1 | ? | 9% | 5.8µM* | ? | 5.2µM*
CCOC(=O)N1CCN(C(=O)Nc2ccc3nccnc3c2)CC1 | 59% | 0% | -9% | -1% | -4%
CCc1ccc(-n2c(=O)c3cccnc3n2CC(=O)Nc2cc(OC)ccc2OC)cc1 | . | 0% | ? | . | ?
COc1ccccc1-c1c(C)nn2c(N3CCCCCC3)cc(C)nc12 | 16µM* | 0% | 16µM* | 20µM* | 18µM*
